Out of some 310,000 compounds screened, about 410 (0.13%) were called active. Another 2% or so got no clear call; they are omitted. No rule for the calls is given here. The list is a sample of the results. Measured potencies and affinities stand elsewhere.
test: RSV antiviral activity via CPE protection, HEp-2 cells, primary 10 µM value included (AID 2391); conditions: RSV-induced CPE inhibition, at 10 µM, hits give high values

CPE inhibition, inactive:
COc1ccc(-c2ccc3c(N)c(C(=O)c4ccc(OC)c(OC)c4)sc3n2)cc1 1.75%, COc1ccc(NC(=O)c2sc3nc(-c4cccnc4)ccc3c2N)cc1OC 1.58%, O=C(Nc1nc(-c2ccccc2)cs1)c1cccc([N+](=O)[O-])c1C(=O)O 0.63%, CCCC(=O)Oc1ccc(C2NC(=O)c3ccccc3O2)cc1OC (configuration not stated) -0.32%, CCNS(=O)(=O)c1ccc(CCC(=O)NCc2ccccn2)cc1 -0.26%, CS(=O)(=O)N1N=C(c2ccco2)CC1c1ccc(Br)cc1 (configuration not stated) -1.1%, CCOc1c(Cl)cc(CNCc2ccccn2)cc1OC 0.14%, C/C(N)=C(/C#N)C(=O)COC(=O)CNS(=O)(=O)c1ccc(C)cc1 0.79%, C/C(N)=C(/C#N)C(=O)COC(=O)CNS(=O)(=O)c1c(F)cccc1F 1.63%, CCOC(=O)c1sc(=NC(=O)c2ccc(OC(C)C)cc2)n(C)c1C -0.02%, Cc1cc[n+](C(C)C(=O)c2ccc(Cl)cc2)cc1 (configuration not stated) 0.43%, COC(=O)C1=C(N)Oc2cc(C)n(Cc3ccccc3)c(=O)c2C1c1ccccc1 (configuration not stated) 3.61%, O=C(Nc1ccccc1N1CCN(C(=O)c2ccc(Cl)cc2)CC1)c1ccc(Br)cc1 10.3%, CC(C)(C)NC(=O)COC(=O)c1ccccc1Nc1ccc(SC(F)F)cc1 20.3%, CN(C)C(=O)COC(=O)c1ccccc1OCC(=O)Nc1ccc(SC(F)F)cc1 0.56%, c1ccc2[nH]cnc2c1 3.25%, Clc1cc2nc[nH]c2cc1Cl 2.89%, OCc1cn(-c2ccc(Cl)cc2)nn1 0.61%, COc1cc(NC(=O)C2CC(=O)N(CCc3ccc(F)cc3)C2)cc(OC)c1OC (configuration not stated) 1.32%, CCCn1c2ccc(F)cc2c2nnc(NN)nc21 2.66%, CCn1c2ccc(F)cc2c2nnc(NN)nc21 8.49%, Cc1nn(-c2ccccc2)cc1/C=N/NS(=O)(=O)c1ccccc1 0.36%, Cc1nc(-c2cccc(S(=O)(=O)N3CCOCC3)c2)cs1 2.05%, O=S(=O)(c1cccc(-c2csc(-c3cccnc3)n2)c1)N1CCOCC1 18.8%, CC(C)(C)c1ccc(C(=O)c2c[nH]c(C(=O)NCCCn3ccnc3)c2)cc1 15.1%, CC(C)[C@H](NC(=O)N1CCn2c1nc1ccccc12)C(=O)NCc1ccc(F)cc1 7.05%, CC(C)[C@H](NC(=O)N1CCn2c1nc1ccccc12)C(=O)NCc1ccco1 5.22%, COc1cc(C(=O)NNC(=O)COc2ccccc2Cl)ccc1OCC(=O)N1CCOCC1 0.6%, O=C(Nc1cccc(NC(=O)c2ccccc2Cl)c1)c1ccco1 2.07%, c1ccc(N2CCN(c3ncnc4scc(-c5cccs5)c34)CC2)cc1 12.1%, COc1ccccc1C(=O)NCCCNc1ccc([N+](=O)[O-])cc1 0.97%, CCn1c(=O)c2cc(C(=O)N(C)c3ccc(OC)cc3OC)sc2c2ccccc21 13.1%, CCn1c(=O)c2cc(C(=O)N(C)c3ccccc3F)sc2c2ccccc21 17.4%, Cc1ccc(-c2nn(-c3ccccc3)cc2CN(Cc2ccccc2)C(=O)c2ccco2)o1 22.2%, Cc1c(CC(=O)N[C@@H](C)C(=O)O)c(=O)oc2c(C)c3occ(-c4ccccc4)c3cc12 6.88%, CCCCC(NC(=O)Cc1c(C)c2cc3c(C)c(C)oc3c(C)c2oc1=O)C(=O)O (configuration not stated) 1.13%, COc1ccc(Cl)cc1N(C(C)C(=O)O)S(C)(=O)=O (configuration not stated) 1.24%, CC(C)COc1ccc(C(=O)NNC(=O)c2ccc(=O)[nH]c2)cc1 0.85%, CCCCn1c(N)c(N(CCOC)C(=O)c2cc(CC)c(C)s2)c(=O)[nH]c1=O 0.21%, COc1ccccc1N(Cc1ccccc1)S(=O)(=O)c1cccc(C(=O)Nc2ccccn2)c1 40.2%, COc1ccccc1N(Cc1ccccc1)S(=O)(=O)c1cccc(C(=O)Nc2ccc(C)cn2)c1 40.7%, Cc1ccc(N(CCC#N)C(=O)COC(=O)C2CCN(S(=O)(=O)c3ccc(C)c(C)c3)CC2)cc1 3.94%, COCCN(C(=O)CSc1nnc(-c2ccc(Cl)cc2)o1)c1c(N)n(CC(C)C)c(=O)[nH]c1=O 2.35%, CCN(CC)c1ccc(-c2nnc(SCC(=O)N(CCOC)c3c(N)n(CC(C)C)c(=O)[nH]c3=O)o2)cc1 8.83%, COc1cc(OC)c2c(C)cc(=O)oc2c1 0.35%, CCc1cc(=O)oc2cc(OC(C)=O)cc(OC(C)=O)c12 5.44%, CCOc1ccccc1N(CC(=O)N1CCC(C(N)=O)CC1)S(=O)(=O)c1ccc(SC)cc1 1.65%, Cc1ccc(Cl)cc1NC(=O)CSc1sc2c(O)cc(=O)[nH]c2c1C#N -0.05%, Cc1ccc(C)c(OCC(=O)NCC(c2ccco2)N2CCCCC2)c1 (configuration not stated) -1.03%, OCCOCCn1c(C(CO)Nc2nc(-c3ccc(Cl)cc3)cs2)nc2ccccc21 (configuration not stated) 9.48%, c1ccc(Nc2nc(-c3ccncc3)nc3ccccc23)cc1 4.52%, Fc1ccc(Nc2nc(-c3ccncc3)nc3ccccc23)cc1 4.4%, COc1ccc(C(=O)NCCn2cc(SCC(=O)NCC3CCCO3)c3ccccc32)cc1 (configuration not stated) 0.51%, Cc1ccc(NC(=O)C2CCN(S(=O)(=O)c3ccc(F)cc3)CC2)cc1 -1.19%, Cc1ccc(S(=O)(=O)N2CCC(C(=O)Nc3ccc(S(=O)(=O)N4CCCC4)cc3)CC2)cc1 0.34%, CC(NC(=O)c1ccccc1NC(=O)c1ccccc1)C(=O)N1CCOCC1 (configuration not stated) 3.72%, Cc1ccc2[nH]c3c(c2c1)CN(C)CC3 -0.58%, CN1CCc2[nH]c3ccc(C(=O)NN)cc3c2C1 -1.2%, CC(C)CNC(=O)c1cccc(NC(=O)Cc2ccc(Br)cc2)c1 15.3%, CC(=O)/C(C#N)=C1\NC(=O)C(Cc2ccc(F)cc2)S1 (configuration not stated) 12.6%, CC(=O)/C(C#N)=C1\NC(=O)C(Cc2cc(Cl)ccc2Cl)S1 (configuration not stated) 14%, CC(=O)/C(C#N)=C1\NC(=O)C(Cc2ccc(C)c(Cl)c2)S1 (configuration not stated) 15%, CCc1ccc(CC2S/C(=C(\C#N)C(C)=O)NC2=O)cc1 (configuration not stated) 6.6%, CC1CCCN(c2nc3c(c(=O)n(C)c(=O)n3C)n2CCSc2nc3ccccc3o2)C1 (configuration not stated) 1.2%, COc1ccccc1NC(=O)C(=O)NCC1COc2ccccc2O1 (configuration not stated) 5.12%, NS(=O)(=O)c1ccc(CCNC(=O)CSc2nc3ccccc3c(=O)n2CCC(=O)N2CCCCC2)cc1 0.56%, c1csc(-c2nc3ccccc3[nH]2)c1 4.14%, c1ccc(-c2nc(-c3cccs3)[nH]c2-c2ccccc2)cc1 1.1%, Cc1cc(=O)[nH]c(-c2ccccc2O)n1 0.17%, Cn1c(=O)c2[nH]c(-c3ccccc3O)nc2n(C)c1=O 9.42%, O=S(=O)(NC(=NCc1ccccc1)c1ccccc1F)c1ccccc1 0.88%, COc1ccc(CNC(=O)CN(Cc2ccc(F)cc2)C(=O)CCC(=O)Nc2nccs2)cc1 0.79%, CC(OC(=O)c1cccc([N+](=O)[O-])c1)C(=O)NCc1ccc2c(c1)OCO2 (configuration not stated) 2.66%, COCc1cc(C)nc(NC2CC(C)(C)NC(C)(C)C2)c1C#N -1.99%, Cn1c2ccccc2c2nnc(SCc3ccc4nonc4c3)nc21 -0.67%, C=CCn1c2ccccc2c2nnc(SCc3ccc4nonc4c3)nc21 3.57%, CCCn1c2ccccc2c2nnc(SCC(=O)Nc3cc(C)on3)nc21 1.54%, CCn1c2ccccc2c2nnc(SCC(=O)Nc3c(C)n(C)n(-c4ccccc4)c3=O)nc21 17.8%, Nc1nnc(COc2cccc(C(F)(F)F)c2)s1 1.04%, COC(=O)c1ccc(C(=O)OC)c(NC(=O)C2CC2)c1 1.03%, COc1ccc2cc(CN(CCCN3CCOCC3)Cc3nnnn3C3CCCC3)c(=O)[nH]c2c1 -0.3%, CCOc1ccccc1N(CC)C(=O)c1ccc2c(=O)n3c(nc2c1)CCCCC3 4.24%, Cc1c(Cl)ccc2c1NC(=O)C21NC(CCC(N)=O)[C@H]2C(=O)N(c3ccc(Cl)cc3)C(=O)[C@H]21 (some centres not stated) 2.04%, C[N+](C)(C)CC/C=C1/c2ccccc2CSc2ccccc21 -0.47%, C/C(=N\O)c1oc2ccc3c(C)cc(=O)oc3c2c1C 21.3%, Cc1ccc(/C(=N\O)c2oc3c(C)c4oc(=O)cc(C)c4cc3c2C)cc1 -1.6%, CCC(Cc1ccccc1)NC(=O)C1CC1 (configuration not stated) -0.41%, O=[N+]([O-])c1ccc(CN2CCN(c3ccc([N+](=O)[O-])cc3)CC2)cc1 8.04%, COc1ccc(CNC(=S)NCc2ccc(OC(C)C)cc2)cc1 3.45%, COc1ccc(Nc2ncccc2C(=O)O)cc1 -0.34%, CC(C)c1ccc(Nc2ncccc2C(=O)O)cc1 10.4%, CCOC(=O)c1c(C)nc2c(c1C)/C(=N/O)CC(C)(C)C2 5.56%
